# PP1 counter: blocks human PP1-alpha phosphatase, a PP5 counter-screen. P62136. purified PP1alpha, OMFP fluorescence. inhibition, % at 6.7 µM. 320,000 tested, 0.9% active;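 active = inhibition above the mean inhibition of all tested compounds plus 3 SD, computed separately for each screening campaign, cut at about 15% in these data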
# ATG4B inhibitor: inhibitors of human ATG4B cysteine protease. inhibition, % at 8.33 µM. ATG4B cleavage of LC3-PLA2, NBD-HPC fluorescence, 1 h. 340,000 tested, 0.51% active. Q9Y4P1. AID 504462; in the data active = inhibition above about 40%
# H9c2 protect: protects H9c2 cardiomyocytes from peroxide injury. H2O2 injury protection, ATPLite, 2 h. protection from H2O2 cell death, % at 20 µM. 360,000 tested, 0.63% active. AID 588492;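 active = compounds giving at least 50% protection of heart cells from peroxide-induced death in the single-dose screen, raw or plate-pattern-corrected value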
# PP5 inh: blocks human protein phosphatase 5 activity | P53041 | purified PP5c, OMFP substrate fluorescence | inhibition, % at 6.7 µM | 320,000 tested, 0.18% active;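 active = inhibition above the campaign's mean inhibition across all tested compounds plus 3 SD, cut at about 9.5% in these data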
# Target sequence (P53041 whole entry, looked up): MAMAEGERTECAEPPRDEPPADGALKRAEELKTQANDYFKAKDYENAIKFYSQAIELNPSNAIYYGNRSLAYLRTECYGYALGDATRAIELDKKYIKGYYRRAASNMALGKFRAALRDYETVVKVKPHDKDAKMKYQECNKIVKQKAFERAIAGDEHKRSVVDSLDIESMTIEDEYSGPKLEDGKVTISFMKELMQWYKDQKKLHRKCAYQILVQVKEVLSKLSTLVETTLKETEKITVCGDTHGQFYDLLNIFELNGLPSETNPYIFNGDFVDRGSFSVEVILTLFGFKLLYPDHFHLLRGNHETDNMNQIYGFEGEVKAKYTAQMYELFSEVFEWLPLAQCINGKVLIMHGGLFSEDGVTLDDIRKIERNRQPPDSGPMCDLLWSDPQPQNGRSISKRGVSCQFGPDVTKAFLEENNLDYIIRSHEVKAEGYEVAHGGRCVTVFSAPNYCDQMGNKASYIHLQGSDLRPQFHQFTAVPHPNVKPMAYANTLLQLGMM
# Numbers stand for hits; 0 = inactive; - = not tested or not shown. Hits are enriched below; roughly 1.9% of the tested compounds scored in any of these assays.
SMILES,PP1 counter,ATG4B inhibitor,H9c2 protect,PP5 inh
O=C(NCc1ccccc1Cl)C1CCN(S(=O)(=O)c2ccc(F)cc2)CC1,0,0,0,0
CC(=O)c1cc(Cl)ccc1OCC(=O)Nc1cccc(S(=O)(=O)N2CCCC2)c1,0,0,0,0
C/C(=N\Nc1ccc2nncn2n1)c1ccccn1,0,0,58,0
Cc1ccc(N(CC(=O)NC(C)(C)C)C(=O)CCC(=O)Nc2nccs2)c(C)c1,-,0,0,-
O=C(NC1CCCCC1)C(c1ccc2ncccc2c1)N(Cc1ccc2c(c1)OCO2)C(=O)c1ccc2c(c1)OCCO2 (centres undefined),0,0,0,0
C=C(C)C(=O)Nc1cccc(C2=NOC3(C2)C[C@@H](C(N)=O)N(C(=O)c2cc([N+](=O)[O-])cc([N+](=O)[O-])c2)C3)c1 (some centres undefined),0,0,0,0
Cc1cc(O)c2c(C)c(CC(=O)N3CCN(C(=O)C4COc5ccccc5O4)CC3)c(=O)oc2c1 (centres undefined),0,0,0,0
Cc1sc2nc(SCC(=O)N3CCCC3)[nH]c(=O)c2c1C,0,0,80,0
CCCCC1=CC2=C(c3ccco3)C(=O)C(C)(OC(=O)c3ccc(OC)cc3)C(=O)C2=CN1Cc1ccc2c(c1)OCO2 (centres undefined),24,0,0,0
CC(/C=C/c1cccc([N+](=O)[O-])c1)=N/NC(=O)c1cccnc1,0,0,0,0
CC(C)(C)C(=O)Nc1sc(-c2ccccc2)cc1C(=O)O,0,0,0,0
CCCn1c(NC(=O)c2ccc(C)cc2)nc2ccccc21,0,0,0,0
CNC(=O)c1cccc(NC(=O)c2cc(-c3ccccc3)nc3c2cnn3C(C)C)c1,0,0,58.9,0
O=C(O)CN1C(=O)/C(=C\c2cccc(OCc3ccc(Cl)cc3Cl)c2)SC1=S,-,0,0,-
O=C(NC1CCCCC1)C(c1cccs1)N(Cc1cccs1)C(=O)c1cccs1 (centres undefined),0,0,0,0
C=CCc1cccc(/C=N/NC(=O)c2ccccc2Br)c1O,0,0,51,0
Cc1c(NC(=S)N/N=C/c2ccc(O)cc2)c(=O)n(-c2ccccc2)n1C,0,0,0,0
Cc1ncc(CO)c2c1Oc1nc(-c3ccccc3)nc(SCC(=O)N3CCCCC3)c1C2,0,0,74.4,0
CC(C)NC(=O)Nc1ccc2c(c1)C(=O)N([C@H](C)CO)C[C@H](C)[C@@H](CN(C)S(=O)(=O)c1cn(C)cn1)O2,-,0,0,-
O=C(OCc1cc(=O)n2ccsc2n1)c1ccc(O)cc1O,0,0,63.5,0
CCn1nc(C(=O)Nc2nc(-c3ccccn3)cs2)c2ccccc2c1=O,0,0,79,0
CCCCn1nc(C(=O)Oc2ccc3c(C)cc(=O)oc3c2)c2ccccc2c1=O,0,0,51.5,0
COc1cccc(NC(=O)c2oc3ccc(S(=O)(=O)N4CCOCC4)cc3c2C)c1,0,0,84.8,0
CCOC(=O)c1c(C)n(-c2ccc(C)cc2)c2ccc(OCC(O)CNCC3CCCO3)cc12 (centres undefined),16,0,0,0
COc1cc(-c2cnc3c(NC=O)cc(-c4cccc(C(F)(F)F)c4)cn23)cc(OC)c1OC,-,-,0,-
SMILES,PP1 counter,ATG4B inhibitor,H9c2 protect,PP5 inh
CCOC(=O)c1cc2c(OC)c(OC)ccc2c2[nH]cc(C#N)c(=O)c12,-,-,0,-
COc1ccc(NC(=O)COc2cccc3c2CCNC3=O)cc1,-,0,68,-
COc1ccccc1C(=O)Nc1ccc(-c2nnn(CC(=O)NCc3ccco3)n2)cc1,15.8,0,0,0
O=S(=O)(Nc1cccc(-c2ccc(N3CCCCCC3)nn2)c1)c1ccccc1Cl,17.3,0,0,0
Cc1csc(=O)n1CCC(=O)OCC(=O)Nc1ccc(Cl)cn1,0,0,0,0
CCn1c(SCc2nc3scc(-c4ccccc4)c3c(=O)[nH]2)nnc1-c1ccc(Cl)cc1,0,0,0,0
C[C@@H](C(=O)Nc1nc(-c2ccccn2)cs1)N1C(=O)C2CCCCC2C1=O (some centres undefined),0,0,95,0
Cc1ccc([C@H]2N[C@]3(CCCN(CC4CCCCC4)C3=O)[C@H]3C(=O)N(C)C(=O)[C@@H]23)cc1,-,-,0,-
Cc1ccc(S(=O)(=O)N(CC(=O)Nc2cccc(C)c2C)C(=O)N2CCN(C)CC2)cc1,-,0,0,-
NC1=NC[C@@H](Cc2ccc(O)cc2)N1CCc1cc(C(F)(F)F)cc(C(F)(F)F)c1,0,0,0,0
COc1ccc(-c2oc3ccccc3c2C(=O)OCc2ccccc2OC)cc1,0,0,0,0
CCOC(=O)CCNC(=O)N1CCCC(N(C)CCc2ccccc2)C1 (centres undefined),0,0,0,0
CCn1cc(C(=O)N2CCc3ccccc32)c(=O)c2cc(S(=O)(=O)N(C)C3CCCCC3)ccc21,0,0,63.2,0
CC(=O)OCc1nc2sc(C)c(C)c2c(=O)[nH]1,0,0,51,0
CCC(C)(CCNC(=O)Cc1ccccc1)c1ccccc1OC (centres undefined),0,0,0,0
